Assay results published in PubChem BioAssay (Tox21).
Results filed as inconclusive are left out. Active and inactive are the calls of the source. Unless noted, calls come from the whole dose curve; as a rule, active = well fitted curve in the direction sought with a large enough effect in the repeat runs; inconclusive = weak or mixed curves; inactive = no such curve, though single readings can be large; an effect the other way counts as inactive or inconclusive.

Legend:
[1] = qHTS assay to identify small molecule agonists of the estrogen receptor beta (ER-beta) signaling pathway - cell viability counter screen (AID 1259380); note: nearly all actives have a fitted effect of over 30% in size; note: potency is the fitted concentration of half-maximal effect
In short: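 Cytotoxicity is measured in parallel with the reporter screen: after 16 hr compound exposure at 37C and a 2 hr LiveBLAzer step, CellTiter-Glo is added to the same ER-beta-UAS-bla HEK293T wells and luminescence read after 30 min.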

[2] = qHTS assay to identify small molecule antagonists of the estrogen receptor beta (ER-beta) signaling pathway - cell viability counter screen (AID 1259382); note: nearly all actives have a fitted effect of over 55% in size; note: potency is the fitted concentration of half-maximal effect;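 for activity change, negative = cytotoxicity: HEK293T cells carrying ER-beta-UAS-bla reporter stimulated with estradiol; series mostly up to about 92 µM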
In short: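 Cytotoxicity counter screen multiplexed with the beta-lactamase antagonist assay: GripTite HEK293T ER-beta-bla cells were treated 16 hr with test chemicals in the presence of 1nM 17-beta-estradiol, and viability was measured by CellTiter-Glo.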

[3] = target: Estrogen receptor (Homo sapiens) (UniProt P03372); test: qHTS assay to identify small molecule agonists of the estrogen receptor alpha (ER-alpha) signaling pathway in the presence of an antagonist (AID 1259383; calls by dose curve; note: top concentration of the series differs between compounds; nearly all actives have a fitted effect of over 15% in size)
In short: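 Agonist-mode confirmation in the presence of the ER antagonist ICI-182,780 at 10.0nM final. Breast-derived VM7Luc4E2 reporter cells were exposed to compounds for 22hr, and ERE-driven luciferase was quantified by luminescence.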

[4] = qHTS assay to identify small molecule agonists or antagonists of the thyroid stimulating hormone receptor (TSHR) signaling pathway - wild type cell line counter screen (AID 1259384; calls by dose curve)
In short: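 Wild-type Hek293 cells, 800/well, 18 h at 37C, then compound with Ro20-1724 for 30 min RT. cAMP by HTRF (cAMP-d2/anti-cAMP cryptate), 1 h RT, fluorescence read. 15 concentrations, triplicates.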

[5] = target: Progesterone receptor (Homo sapiens) (UniProt P06401); test: qHTS assay to identify small molecule agonists of the progesterone receptor (PR) signaling pathway (AID 1346784; calls by dose curve; note: nearly all actives have a fitted effect of over 30% in size)
In short: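 The screen uses PR-UAS-bla HEK 293T cells in charcoal-stripped serum (2%). Compounds are applied for 16 hr at 37C after a 6 hr pre-incubation, and reporter activity is detected with a FRET beta-lactamase substrate after 2 hr at room temperature.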

[6] = target: Progesterone receptor (Homo sapiens) (UniProt P06401); test: qHTS assay to identify small molecule antagonists of the progesterone receptor (PR) signaling pathway (AID 1346795; active = well fitted inhibition curve with a large enough effect in the signal ratio in the repeat runs, not every such curve was filed as active; the % refers to the signal ratio)
In short: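 After 6 hr plating at 37C in 2% stripped-serum medium, PR-UAS-bla HEK293T cells got compounds, then 1 nM R5020. Sixteen hours later, LiveBLAzer substrate was applied for 2 hr at room temperature and fluorescence was recorded.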

[7] = qHTS assay to identify small molecule antagonists of the progesterone receptor (PR) signaling pathway - cell viability counter screen (AID 1346798); note: nearly all actives have a fitted effect of over 50% in size; note: potency is the fitted concentration of half-maximal effect; for activity change, negative = cytotoxicity: series mostly up to about 92 µM
In short: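 Viability was determined by ATP-based luminescence (CellTiter-Glo) in PR-UAS-bla HEK293T cells cultured in 2% charcoal-stripped serum and incubated 16 hr with compounds under R5020 stimulation.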

[8] = qHTS assay to identify small molecule agonists of the progesterone receptor (PR) signaling pathway - cell viability counter screen (AID 1346799; calls by dose curve; note: nearly all actives have a fitted effect of over 45% in size; note: potency is the fitted concentration of half-maximal effect)
In short: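 Viability was scored by ATP luminescence (CellTiter-Glo, 30 min, room temperature) in the same wells used for the reporter readout, after 16 hr compound exposure of PR-UAS-bla HEK293T cells.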

[9] = qHTS assay to identify small molecule antagonists of the TGF-beta/Smad signaling pathway - cell viability counter screen (AID 1346824); note: nearly all actives have a fitted effect of over 50% in size
In short: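 SBE-bla HEK 293T cells, incubated overnight, then compound plus 0.25 ng/mL TGF-beta1 (stock added) for 5 hr at 37 C. Viability was read in the same wells by CellTiter-Glo luminescence after 30 min at room temperature.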

[10] = qHTS assay to identify small molecule agonists of the TGF-beta/Smad signaling pathway - cell viability counter screen (AID 1346829); note: top concentration of the series differs between compounds; nearly all actives have a fitted effect of over 45% in size
In short: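 CellTiter-Glo luminescence readout; SBE-bla HEK 293T cells, overnight plating, compound 5 hr at 37 C/5% CO2, then bla substrate 2 hr RT, then CellTiter-Glo 30 min RT.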

[11] = qHTS assay to identify small molecule agonists of the TGF-beta/Smad signaling pathway (AID 1346859; active = well fitted activation curve with a large enough effect in the signal ratio in the repeat runs, not every such curve was filed as active; the % refers to the signal ratio; note: series mostly up to about 77 µM)
In short: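 Dual-wavelength fluorescence (460/530 nm emission) quantified beta-lactamase expression under the Smad binding element in HEK 293T cells following 5 hr compound treatment at 37 C.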

[12] = Human pregnane X receptor (PXR) small molecule agonists, qHTS cell viability counter screen (AID 1346977); note: nearly all actives have a fitted effect of over 50% in size; note: potency is the fitted concentration of half-maximal effect
In short: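 HepG2 cells stably carrying the PXR-Luc reporter are cultured with 5% charcoal-stripped FBS and treated with compounds for 24hr. CellTiter-Fluor is added at 23hr and fluorescence is read after 1hr.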

[13] = Caspase-3/7 induction in HepG2 cells by small molecules, qHTS assay (AID 1346978); note: nearly all actives have a fitted effect of over 15% in size
In short: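 Wild-type HepG2 cells, 2,000/well, settled 5 hr at 37 C and 5% CO2, then compound-treated for 17 hr; caspase-3/7 activity read by luminescent Caspase-Glo 3/7 after 30 min at room temperature.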

[14] = target: Androgen receptor (Homo sapiens) (UniProt P10275); test: qHTS assay to identify small molecule agonists of the androgen receptor (AR) signaling pathway in the presence of an antagonist (AID 1259381; calls by dose curve; note: nearly all actives have a fitted effect of over 15% in size)
In short: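 Agonist-mode confirmation screen: human MDA-kb2 cells stably expressing luciferase under an MMTV promoter bearing AR and GR response elements, co-treated with 3.0uM nilutamide (final). Luminescence measured after 16hr compound incubation.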

[15] = target: Thyrotropin receptor (Homo sapiens) (UniProt P16473); test: qHTS assay to identify small molecule antagonists of the thyroid stimulating hormone receptor (TSHR) signaling pathway (AID 1259385; calls by dose curve; note: nearly all actives have a fitted effect of over 20% in size)
In short: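 TSHR-HEK293 cells (800/well) plated 18 h, then compounds with Ro20-1724 and TSH at 1.5 ng/mL final, 30 min at room temperature. cAMP quantified by HTRF (cAMP-d2/anti-cAMP-cryptate, 1 h); 15 concentrations in triplicate.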

[16] = qHTS assay to identify small molecule agonists of the estrogen receptor alpha (ER-alpha) signaling pathway in the presence of an antagonist - cell viability counter screen (AID 1259386);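 note: series mostly up to about 92 µM; cells exposed to compounds for 22 h at 37 °C before the viability read; nearly all actives have a fitted effect of over 30% in size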
In short: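 Cytotoxicity was measured in parallel with the ERE-luciferase agonist screen, in the same wells. The cells were VM7Luc4E2, which endogenously express ER-alpha, and treatment was with compounds plus 10.0nM ICI-182,780 for 22hr.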

[17] = target: Thyrotropin-releasing hormone receptor (Homo sapiens) (UniProt P34981); test: qHTS assay to identify small molecule antagonists of the thyrotropin-releasing hormone receptor (TRHR) signaling pathway (AID 1346877; active = well fitted inhibition curve with a large enough effect in the repeat runs, not every such curve was filed as active; note: series mostly up to about 51 µM)
In short: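 Antagonism is measured as suppression of the calcium response to 1 nM TRH in TRHR-HEK293 cells that have been dye-loaded for 2 h at 37 °C after overnight plating. Each compound is tested at 15 concentrations in triplicate.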

[18] = target: Thyrotropin-releasing hormone receptor (Homo sapiens) (UniProt P34981); test: qHTS assay to identify small molecule agonists of the thyrotropin-releasing hormone receptor (TRHR) signaling pathway (AID 1346891; calls by dose curve;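 note: HEK293 cells expressing TRHR with calcium dye readout; series mostly up to about 58 µM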)
In short: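 Kinetic fluorescence (3 min, 1 s intervals) reported intracellular calcium after compound transfer onto TRHR-Hek293 cells pre-loaded with dye for 2 h at 37 °C.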

[19] = Caspase-3/7 induction in CHO-K1 cells by small molecules, qHTS cell viability counter screen (AID 1346979); note: nearly all actives have a fitted effect of over 35% in size; note: potency is the fitted concentration of half-maximal effect
In short: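 Seeding: 1,500 CHO-K1 cells/well. Rest: 5hr, 37C. Treatment: compounds in DMSO, 16hr. Read: CellTiter-Fluor, 1hr, fluorescence.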
% is set by controls: 0 for no effect and ±100 for the full control effect.

Chain of Estrogen receptor (Homo sapiens) (P03372 whole entry, looked up): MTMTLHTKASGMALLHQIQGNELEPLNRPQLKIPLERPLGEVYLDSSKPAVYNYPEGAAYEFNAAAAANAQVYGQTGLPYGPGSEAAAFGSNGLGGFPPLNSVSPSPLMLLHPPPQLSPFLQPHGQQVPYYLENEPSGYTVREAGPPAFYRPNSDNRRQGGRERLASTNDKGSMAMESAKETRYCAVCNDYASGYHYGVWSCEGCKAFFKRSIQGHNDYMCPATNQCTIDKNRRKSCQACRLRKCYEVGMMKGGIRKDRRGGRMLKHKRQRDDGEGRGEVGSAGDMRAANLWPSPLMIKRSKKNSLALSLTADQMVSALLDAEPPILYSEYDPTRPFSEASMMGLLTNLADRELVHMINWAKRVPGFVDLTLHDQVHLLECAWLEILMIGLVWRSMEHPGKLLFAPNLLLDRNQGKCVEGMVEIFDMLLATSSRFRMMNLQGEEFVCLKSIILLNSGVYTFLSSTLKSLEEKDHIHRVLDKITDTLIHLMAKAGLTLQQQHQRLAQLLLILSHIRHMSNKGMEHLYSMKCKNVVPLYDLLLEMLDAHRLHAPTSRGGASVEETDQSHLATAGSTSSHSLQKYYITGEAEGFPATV
Chain of Thyrotropin-releasing hormone receptor (Homo sapiens) (P34981 whole entry, looked up): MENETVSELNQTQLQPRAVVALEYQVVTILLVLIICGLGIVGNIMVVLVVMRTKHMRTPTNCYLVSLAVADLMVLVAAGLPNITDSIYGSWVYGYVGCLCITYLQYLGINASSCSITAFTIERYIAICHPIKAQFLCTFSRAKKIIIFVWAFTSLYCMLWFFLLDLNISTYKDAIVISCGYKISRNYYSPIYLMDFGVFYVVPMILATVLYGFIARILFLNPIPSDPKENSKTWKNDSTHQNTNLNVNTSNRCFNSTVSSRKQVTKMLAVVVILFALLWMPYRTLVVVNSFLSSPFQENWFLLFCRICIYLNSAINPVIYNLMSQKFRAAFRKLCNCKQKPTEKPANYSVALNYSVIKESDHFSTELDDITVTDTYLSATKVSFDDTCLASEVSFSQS
Chain of Progesterone receptor (Homo sapiens) (P06401 whole entry, looked up): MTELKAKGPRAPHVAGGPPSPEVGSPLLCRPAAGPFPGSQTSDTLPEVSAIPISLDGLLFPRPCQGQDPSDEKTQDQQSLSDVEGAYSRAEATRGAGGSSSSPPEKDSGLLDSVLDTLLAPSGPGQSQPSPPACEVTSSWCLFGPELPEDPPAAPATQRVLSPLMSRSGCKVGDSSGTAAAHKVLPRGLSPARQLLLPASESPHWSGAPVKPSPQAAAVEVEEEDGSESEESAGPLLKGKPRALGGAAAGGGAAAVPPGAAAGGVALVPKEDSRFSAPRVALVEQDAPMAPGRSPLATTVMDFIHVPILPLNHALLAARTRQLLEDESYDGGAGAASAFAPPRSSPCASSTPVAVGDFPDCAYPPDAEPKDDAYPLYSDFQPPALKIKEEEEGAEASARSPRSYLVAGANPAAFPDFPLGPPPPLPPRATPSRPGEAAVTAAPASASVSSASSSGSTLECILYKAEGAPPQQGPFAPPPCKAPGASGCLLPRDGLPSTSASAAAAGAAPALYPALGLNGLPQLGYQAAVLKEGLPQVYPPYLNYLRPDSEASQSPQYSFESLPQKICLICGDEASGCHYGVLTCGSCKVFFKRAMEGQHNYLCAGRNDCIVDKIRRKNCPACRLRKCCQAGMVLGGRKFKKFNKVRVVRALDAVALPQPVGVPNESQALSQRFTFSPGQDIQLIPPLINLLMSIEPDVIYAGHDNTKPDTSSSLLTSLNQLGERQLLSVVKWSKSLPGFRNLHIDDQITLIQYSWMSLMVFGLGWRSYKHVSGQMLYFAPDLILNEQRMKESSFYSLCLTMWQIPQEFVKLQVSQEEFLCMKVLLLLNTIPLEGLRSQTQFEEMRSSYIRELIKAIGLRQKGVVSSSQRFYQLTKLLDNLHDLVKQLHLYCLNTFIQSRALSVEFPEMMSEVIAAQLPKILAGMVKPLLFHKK
Chain of Thyrotropin receptor (Homo sapiens) (P16473 whole entry, looked up): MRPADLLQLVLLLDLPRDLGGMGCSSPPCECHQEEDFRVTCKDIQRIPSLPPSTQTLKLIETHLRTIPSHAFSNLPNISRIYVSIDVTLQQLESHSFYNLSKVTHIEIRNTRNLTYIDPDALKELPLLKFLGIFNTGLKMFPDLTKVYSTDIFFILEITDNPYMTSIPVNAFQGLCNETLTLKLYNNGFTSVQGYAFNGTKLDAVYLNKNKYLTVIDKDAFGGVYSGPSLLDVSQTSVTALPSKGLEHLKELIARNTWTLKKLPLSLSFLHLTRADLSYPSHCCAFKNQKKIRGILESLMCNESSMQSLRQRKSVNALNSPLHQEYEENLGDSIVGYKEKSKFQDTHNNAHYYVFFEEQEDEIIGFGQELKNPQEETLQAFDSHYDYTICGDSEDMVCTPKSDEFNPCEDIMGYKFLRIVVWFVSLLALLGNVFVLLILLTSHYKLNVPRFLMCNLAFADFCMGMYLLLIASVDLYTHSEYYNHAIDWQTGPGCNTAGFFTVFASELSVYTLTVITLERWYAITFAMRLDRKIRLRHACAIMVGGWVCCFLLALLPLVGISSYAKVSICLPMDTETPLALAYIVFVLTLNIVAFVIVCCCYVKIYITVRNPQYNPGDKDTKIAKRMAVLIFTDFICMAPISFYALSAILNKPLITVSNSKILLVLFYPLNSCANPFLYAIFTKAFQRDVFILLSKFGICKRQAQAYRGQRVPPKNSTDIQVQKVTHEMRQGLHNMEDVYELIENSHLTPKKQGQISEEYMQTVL
Chain of Androgen receptor (Homo sapiens) (P10275 whole entry, looked up): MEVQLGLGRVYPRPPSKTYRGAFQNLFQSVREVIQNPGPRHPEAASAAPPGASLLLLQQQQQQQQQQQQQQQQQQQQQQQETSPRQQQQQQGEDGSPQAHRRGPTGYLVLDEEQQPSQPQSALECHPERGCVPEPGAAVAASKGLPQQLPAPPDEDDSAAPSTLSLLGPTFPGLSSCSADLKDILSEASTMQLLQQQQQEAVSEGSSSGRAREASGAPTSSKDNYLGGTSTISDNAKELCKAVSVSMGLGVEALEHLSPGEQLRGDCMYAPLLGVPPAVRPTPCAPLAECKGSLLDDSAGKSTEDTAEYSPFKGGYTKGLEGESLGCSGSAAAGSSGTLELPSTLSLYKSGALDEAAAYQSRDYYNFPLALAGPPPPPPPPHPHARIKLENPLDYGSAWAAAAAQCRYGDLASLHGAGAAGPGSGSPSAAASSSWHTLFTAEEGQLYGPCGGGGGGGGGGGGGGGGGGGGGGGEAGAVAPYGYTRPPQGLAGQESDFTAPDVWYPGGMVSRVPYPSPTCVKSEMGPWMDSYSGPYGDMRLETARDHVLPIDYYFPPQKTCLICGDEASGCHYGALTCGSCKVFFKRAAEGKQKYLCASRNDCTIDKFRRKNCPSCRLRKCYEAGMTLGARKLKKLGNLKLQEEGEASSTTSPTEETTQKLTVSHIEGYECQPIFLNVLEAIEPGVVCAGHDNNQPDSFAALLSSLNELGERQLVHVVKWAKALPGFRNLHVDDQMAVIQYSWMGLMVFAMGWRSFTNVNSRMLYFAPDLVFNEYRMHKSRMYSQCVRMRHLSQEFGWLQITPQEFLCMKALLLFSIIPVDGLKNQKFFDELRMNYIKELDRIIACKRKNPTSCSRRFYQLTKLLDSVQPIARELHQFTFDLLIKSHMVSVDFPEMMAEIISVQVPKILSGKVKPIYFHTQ

Nc1cccnc1N
inactive: Potency [1] | Potency [2] | Potency [3] | Potency [4] | outcome [5] | Potency [6] | Potency [7] | Potency [8] | Potency [9] | Potency [10] | outcome [11] | Potency [12] | Potency [13]

O=C1c2ccccc2C(=O)c2c(Cl)cccc21
active: Potency [1] 32.4 µM
inactive: Potency [14] | Potency [2] | Potency [3] | Potency [4] | Potency [15] | Potency [16] | outcome [5] | Potency [7] | Potency [8] | Potency [9] | outcome [11] | Potency [17] | Potency [18] | Potency [12] | Potency [13]

CCCCNc1ccc(NCCCC)c2c1C(=O)c1ccccc1C2=O
inactive: activity change, negative = cytotoxicity [1] 6.16% [at 19 µM] | activation [14] -0.623% [at 19 µM] | activation [3] -0.833% [at 19 µM] | activity change, negative = inhibition [15] -5.35% [at 19 µM] | activation [5] 0% [at 19 µM] | activity change, negative = inhibition [6] 12.4% [at 18.9 µM] | activity change, negative = cytotoxicity [7] -7.34% [at 18.9 µM] | activity change, negative = cytotoxicity [8] -18.3% [at 19 µM] | viability change, negative = cytotoxic [9] 4.33% [at 15.8 µM] | activity change, negative = cytotoxicity [10] 2.74% [at 15.8 µM] | activation [11] 0.206% [at 15.8 µM] | activity, negative = inhibition [17] 0.3% [at 10.5 µM] | activation [18] -0.167% [at 11.8 µM] | activity change, negative = cytotoxicity [12] -9.38% [at 19 µM] | caspase activation [13] -1.98% [at 19 µM]
active: Potency [19] 13 µM

O=C1CCC(=O)N1
inactive: Potency [1] | Potency [14] | Potency [2] | Potency [3] | Potency [4] | Potency [15] | Potency [16] | outcome [5] | Potency [6] | Potency [7] | Potency [8] | Potency [9] | outcome [11] | Potency [17] | Potency [18] | Potency [12] | Potency [13] | Potency [19]

C=C(C)CCO
inactive: Potency [1] | Potency [2] | Potency [3] | Potency [4] | Potency [15] | Potency [16] | outcome [5] | Potency [6] | Potency [7] | Potency [8] | Potency [17] | Potency [12] | Potency [13] | Potency [19]

CN[C@H]1CC[C@@H](c2ccc(Cl)c(Cl)c2)c2ccc(S(N)(=O)=O)cc21
inactive: Potency [14] | Potency [3] | Potency [4] | Potency [16] | Potency [9] | outcome [11] | Potency [17] | Potency [18]
active: Potency [1] 19.3 µM | Potency [2] 21.7 µM | Potency [7] 48.6 µM | Potency [8] 48.6 µM | Potency [12] 61.1 µM | Potency [19] 61.1 µM

C=CC(=O)OCC(Br)CBr (stereo not drawn)
inactive: Potency [1] | Potency [14] | Potency [2] | Potency [3] | Potency [4] | Potency [15] | Potency [16] | outcome [5] | Potency [7] | Potency [8] | Potency [9] | Potency [10] | Potency [12] | Potency [13]

COC(=O)c1ccc([N+](=O)[O-])cc1
inactive: Potency [1] | Potency [14] | Potency [2] | Potency [4] | Potency [15] | Potency [16] | Potency [7] | Potency [8] | Potency [9] | outcome [11] | Potency [17] | Potency [18] | Potency [12] | Potency [13] | Potency [19]

C/C(=N\[Si](C)(C)C)O[Si](C)(C)C
inactive: Potency [1] | Potency [14] | Potency [2] | Potency [3] | Potency [16] | outcome [5] | Potency [7] | Potency [8] | Potency [9] | Potency [10] | outcome [11] | Potency [17] | Potency [18] | Potency [12] | Potency [13] | Potency [19]

Oc1ccc2c(c1)CCC2
inactive: Potency [1] | Potency [14] | Potency [3] | Potency [16] | Potency [7] | Potency [8] | Potency [10] | outcome [11] | Potency [17] | Potency [12] | Potency [13] | Potency [19]
